# Screening data as filed in PubChem BioAssay.
# An excerpt weighted towards active compounds, which were near 0.68% of everything screened.
# Mtb hypoxia inh – PubChem AID 1159583 | M. tuberculosis hypoxia-regulated fluorescent reporter, fluorescence | fluorescence inhibition, % (concentration not given with the values) | 0.1% of 300,000 active; in the data active = fluorescence inhibition mostly above about 23%, no sharp cut-off; inactive = mostly below about 17%
# Sa ugtP lethal – growth inhibition of ugtP-null S. aureus, primary screen, RN4220 ugtP deletion, OD600; 0.54% of 330,000 active; AID 1259309, 2017; growth inhibition, % (concentration not given with the values); 16 h; in the data active = growth inhibition above about 68%;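 note: plate controls were untreated wells for no effect and antibiotic for full effect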
# RN4220 kill – growth inhibition of S. aureus RN4220, primary screen, OD600 | 0.33% of 330,000 active | inhibition, % (concentration not given with the values) | 16 h; in the data active = inhibition above about 85%;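 note: plate controls were untreated cells for no effect and reference antibiotic for full effect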
# The depositor's hits bear a star; · = not tested or not shown.
SMILES,Mtb hypoxia inh,Sa ugtP lethal,RN4220 kill
COCC(=O)O[C@]1(CCN(C)CCCc2nc3ccccc3[nH]2)CCc2cc(F)ccc2C1C(C)C (stereo not given in full),12,-20,-1
CCC(CO)[n+]1c(C)cc(/C=C2\Sc3ccccc3N2Cc2ccccc2)cc1C (stereo not given),·,100*,100*
Cc1cccc(C(=O)NC(=S)Nc2ccc(N3CCOCC3)cc2)c1,-4,87*,2
O=C(NC(=S)N(Cc1ccccc1)Cc1ccccc1)c1ccccc1F,-9,94*,95*
Cn1c(SCC=Cc2ccccc2)nnc1-c1ccco1,7,8,5
O=C(Nc1nnc(-c2ccncc2)o1)c1ccccc1F,-12,-1,3
Cc1onc(-c2c(Cl)cccc2Cl)c1C(=O)NC1C(=O)N2C1SC(C)(C)C2C(=O)O (stereo not given),8,100*,101*
CCOC(=O)C1C2COc3cc(OC)ccc3C2N2C(=O)CN(Cc3ccco3)C(=O)[C@@]12C (stereo not given in full),2,-8,5
O=C1NC(=S)SC1=Cc1cccs1,-3,28,41
CC(C)(C)c1ccc(C(=O)NC(=S)Nc2ccc(N3CCOCC3)cc2)cc1,·,-8,-8
CC(C)c1ccc(OCC(=O)NNC(=S)NC(=O)c2ccco2)c(Br)c1,15,9,26
COC(=O)N=Nc1c(O)[nH]c2ccc(Br)cc12,10,9,5
NC(=NCCCCCCN=C(N)N=C(N)Nc1ccc(Cl)cc1)N=C(N)Nc1ccc(Cl)cc1,·,100*,100*
CC(=NNc1ccc(C(=O)O)cc1)c1ccc(O)c(O)c1O,1,19,1
O=S(=O)(c1cnccc1N1CCN(N=Cc2ccccc2)CC1)N1CCCCC1,·,9,5
CCn1nc(C)cc1C(=O)Sc1ccc(Cl)cc1Cl,-5,96*,24
O=[N+]([O-])c1ccc(O)c(C=Nc2ccc3nc(-c4ccccc4)[nH]c3c2)c1,14,66,88*
O=C(O)c1ccccc1NS(=O)(=O)c1ccc(NN=Cc2ccc(F)cc2)c([N+](=O)[O-])c1,4,82,-4
COC(=O)C1=C(c2ccc(OCc3ccccc3)cc2)CC2CCC1N2C(=O)NCc1ccc(N(C)C)cc1 (stereo not given),2,5,5
Cc1csc(NC(=O)CSc2nnc(NC(=O)COc3ccccc3)s2)n1,8,-11,6
O=C(Nc1nnc(-c2ccc(F)cc2)o1)c1cc(Cl)sc1Cl,6,99*,100*
CCCOc1ccc(C2C(C(=O)c3cc4ccccc4o3)=C(O)C(=O)N2c2cc(C)on2)cc1OC (stereo not given),-6,100*,99*
COc1cc(C=NNC(=O)C[n+]2ccccc2)cc(OC)c1OC(C)=O,12,5,5
CC(=O)c1c(O)cc(O)cc1CC(=O)O,·,-11,3
CCOc1ccc(N2C(=O)C(=Cc3ccccc3OCC(=O)OC)N(CC(=O)OC)C2=S)cc1,-3,-5,-4
SMILES,Mtb hypoxia inh,Sa ugtP lethal,RN4220 kill
CCCCCCc1cc2cc(-c3nnc(-c4ccccc4O)o3)c(=O)oc2cc1O,-10,97*,67
CCCCCCCCN1C(CC(=O)OCC)c2cc(F)ccc2S1(=O)=O (stereo not given),2,5,5
CCCCCOC(=O)Nc1nnc(CCCCC)s1,5,3,7
COc1ccc2nc(C)cc(NN=Cc3ccccc3)c2c1,·,59,56
Cn1c(C=NNc2nc3ccccc3[nH]2)nc2ccccc21,-10,0,-2
O=C(NN=Cc1c(O)ccc2ccccc12)c1cccc(C(F)(F)F)c1,8,100*,54
C#CCOCCOCCOCCNc1nc(N2CCN(C(=O)C(CCC(=O)O)n3cc(C(N)Cc4ccc(O)cc4)nn3)CC2)nc(N2CCN(C(=O)C(CCC(=O)O)n3cc(C(N)CC(C)C)nn3)CC2)n1 (stereo not given),4,2,6
CC(=O)Nc1ccc(NC(=S)NC(=O)/C=C/c2ccco2)cc1,-2,86*,4
O=C(C1=CC(C2CC2)CC(OCc2ccc(CO)cc2)O1)N1CCOCC1 (stereo not given),0,-1,8
COc1ccc(C(C)=NNC(=S)NCCc2ccccc2)cc1,8,-11,4
CC(CN=[N+]=[N-])CN1CCC(C(C)(C)C)CCC1=O (stereo not given),11,-8,4
COc1cc(C#Cc2c(-c3cncn3C)n(C)c3ccc(Br)cc23)cc(OC)c1,-2,99*,99*
CN(C)C=Nc1c(C#N)cnn1C,7,4,7
NC(=O)COC(=O)c1oc2ccccc2c1CSc1ccc(Cl)cc1,12,96*,-5
